According to PubChem BioAssay AID1626 (SRMLSC, 2009):
Screen size: about 220,000 compounds; about 2,000 (0.91%) were called active. Inconclusive results (about 2%) are left out. No stated cut-off is given here; in the data, inconclusive means inhibition above about 80% without an active follow-up result; inactive means below that; test concentration not stated here. The list is a sample of the results. Results with a measured potency or affinity are listed apart.

Test: M. tuberculosis H37Rv growth inhibitors, H37Rv strain (AID 1626);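 further: bacteria incubated seven days before Alamar blue readout; 0% = bacteria only wells and 100% = bacteria with antibiotic wells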
Conditions: hits give high values, concentration not given here

Structure (SMILES)	inhibition
O=C(c1ccc2c(c1)OCCO2)C1CCN(C(=O)c2ccc(F)c(F)c2)CC1	5.15% (inactive)
Cc1cc(C)c(C(=O)C[n+]2cccc(C(N)=O)c2)c(C)c1	-6.58% (inactive)
Cc1oc(-c2ccccc2)nc1C(=O)N1CCN(c2ccc(F)cc2)CC1	0.48% (inactive)
Cc1ccccc1-c1ccc(/C=C2/SC(N3CCOCC3)=NC2=O)o1	-0.65% (inactive)
O=C1N=C(N2CCOCC2)S/C1=C\c1ccc(-c2ccccc2Cl)o1	2.45% (inactive)
CS(=O)(=O)c1ccc2nc(NC(=O)C3CCCO3)sc2c1 (configuration not stated)	-7.03% (inactive)
COc1cc2nc(CN(C)Cc3nc4ccccc4c(=O)[nH]3)[nH]c(=O)c2cc1OC	-3.41% (inactive)
CCN(Cc1cc(=O)n2ccsc2n1)Cc1nc2ccccc2c(=O)[nH]1	-0.5% (inactive)
CCN(Cc1nc2ccccc2c(=O)[nH]1)Cc1nc2cc(OC)c(OC)cc2c(=O)[nH]1	-5.3% (inactive)
CSc1ccc(CN(C)Cc2nc3ccccc3c(=O)[nH]2)cc1	-5.14% (inactive)
Cc1nn(CC(=O)NC(C)c2ccccc2)c(=O)c2ccccc12 (configuration not stated)	-2.29% (inactive)
CC1Cc2ccccc2N1C(=O)CSc1nc2c(c(=O)n(C)c(=O)n2C)n1Cc1ccc(F)cc1 (configuration not stated)	-3.29% (inactive)
COCCn1c(NC(=S)NC(=O)C23CC4CC(CC(C4)C2)C3)cc(=O)[nH]c1=O	-0.61% (inactive)
COC(=O)c1cccc(-n2c(CCC(=O)O)ccc2-c2cccs2)c1	6.42% (inactive)
CCN(CC)c1ccc(N=Cc2ccccc2[N+](=O)[O-])cc1	15.5% (inactive)
CN(/N=C/c1ccc([N+](=O)[O-])o1)c1ccccc1	1.22% (inactive)
COc1cccc(CC2(CO)CCCN(C/C=C/c3ccccc3OC)C2)c1 (configuration not stated)	39.9% (inactive)
COc1ccc(/C=C/CN2CCCC(CO)(Cc3cccc(Cl)c3)C2)cc1 (configuration not stated)	2.62% (inactive)
NC(=S)NC1CC2C=CC1C2 (configuration not stated)	-6.06% (inactive)
CN1CCN(S(=O)(=O)c2cccc(C(=O)Nc3nccs3)c2)CC1	-4.26% (inactive)
O=C1NC(=O)/C(=C/c2cccc(O)c2)N1	8.98% (inactive)
O=C(Cc1ccccc1)Nc1ccc(SC(F)F)cc1	1.19% (inactive)
O=C(COC(=O)Cc1ccccc1F)Nc1ccc(SC(F)F)cc1	91.8% (inactive)
O=C(O)CC/C(=N/NC(=O)c1cccs1)c1ccccc1	7.05% (inactive)
COc1ccc(C[C@H]2CN3C(=NC[C@H]3C)N2CCNC(=O)CCC2CCCCC2)cc1	-3.43% (inactive)
O=C(CCC1CCCCC1)NCCN1C2=NC[C@@H](Cc3ccccc3)N2C[C@H]1Cc1ccc(O)cc1	39.5% (inactive)

Structure (SMILES)	inhibition
COc1ccc(C[C@H]2CN3C(=NC[C@@H]3C)N2CCNC(=O)CCC2CCCCC2)cc1	-3.39% (inactive)
O=C(CCC1CCCCC1)NCCN1C2=NC[C@H](Cc3ccccc3)N2C[C@H]1Cc1ccc(O)cc1	9.81% (inactive)
NC(=O)c1nn(-c2ccccc2)nc1NC(=O)Cn1nnc(-c2ccccc2)n1	9.3% (inactive)
Cc1ccc(CS(=O)(=O)Cc2ccc(C(=O)NCc3cccs3)o2)cc1	3.64% (inactive)
CC(C)c1cccc(C(C)C)c1OCCCCN1CCCC1	10.1% (inactive)
O=C(CCn1cccc1)N1CCc2ccccc21	6.64% (inactive)
CCOC(=O)c1ccccc1NC(=O)COC(=O)C1=COCCO1	71.3% (inactive)
CC(C)(C)c1ccc(NC(=O)COC(=O)C2=COCCO2)cc1	74% (inactive)
Cc1ccc(NC(=O)COC(=O)C2=COCCO2)cc1	60.1% (inactive)
CC(C)c1ccc(NC(=O)COC(=O)C2=COCCO2)cc1	78.6% (inactive)
NS(=O)(=O)c1ccc(NS(=O)(=O)c2ccc(NC(=S)Nc3ccccc3)cc2)cc1	7.44% (inactive)
CC(=O)C1=C(C)NC(=O)CC1c1ccc(F)cc1 (configuration not stated)	-1.68% (inactive)
COc1cc([N+](=O)[O-])ccc1NC(=O)/C=C\C(=O)O	2.65% (inactive)
COc1ccc(CC(=O)Nc2ccccc2N2CCCCC2)cc1OC	6.94% (inactive)
Cn1cnnc1-c1cccc(NC(=O)c2cc(F)c(F)cc2Cl)c1	-5.29% (inactive)
O=C(NC1CCCC1)C(c1ccccc1)N(Cc1ccco1)C(=O)Cc1cccs1 (configuration not stated)	2.16% (inactive)
O=C(CCn1c(=O)[nH]c2ccccc2c1=O)Nc1ccccc1	-7.56% (inactive)
O=c1cc(C(F)(F)F)oc2c1ccc1ccccc12	-2.31% (inactive)
O=c1cc(C(F)F)oc2c1ccc1ccccc12	1.35% (inactive)
COc1ccc(C(=O)C2CCCN(C(=O)c3cccnc3SC)C2)c(C)c1 (configuration not stated)	-5.65% (inactive)
NS(=O)(=O)c1ccc(CCNCc2cccs2)cc1	1.78% (inactive)
COc1ccc(NC(=O)c2ccco2)cc1N	-14.7% (inactive)
CCOC(=O)C1C(=O)CC(C)(O)C(C(=O)OCC)C1c1ccc(SC)cc1 (configuration not stated)	9.27% (inactive)
Cc1ccc(N2CSC3=C(C#N)C(c4cccs4)CC(=O)N3C2)cc1 (configuration not stated)	7.29% (inactive)
COc1ccc(OC)c(C2CC(=O)N3CN(c4ccccc4)CSC3=C2C#N)c1 (configuration not stated)	0.68% (inactive)
CCc1ccc(N2CSC3=C(C#N)C(c4cccs4)CC(=O)N3C2)cc1 (configuration not stated)	22.1% (inactive)

Structure (SMILES)	inhibition
COc1ccc(N2CSC3=C(C#N)C(c4cc(OC)ccc4OC)CC(=O)N3C2)c(OC)c1 (configuration not stated)	-0.31% (inactive)
COc1ccc(N2CSC3=C(C#N)C(c4cc(OC)c(OC)cc4OC)CC(=O)N3C2)c(OC)c1 (configuration not stated)	15% (inactive)
COc1cccc(C2CC(=O)N3CN(c4cccc(Cl)c4C)CSC3=C2C#N)c1OC (configuration not stated)	-1.72% (inactive)
CC(=O)OC(C)CS(=O)(=O)c1ccccc1 (configuration not stated)	-4.77% (inactive)
CCN(c1cccc(C)c1)C(C(=O)Nc1ccc(OC)cc1)c1cc2c(cc1[N+](=O)[O-])OCO2 (configuration not stated)	1.06% (inactive)
Cc1ccc(C(=O)Nc2cccnc2)cc1[N+](=O)[O-]	-3.36% (inactive)
CCc1nc(SCc2cccnc2)[nH]c(=O)c1C	-4.49% (inactive)
COc1ccc(CN2C(=O)N(c3ccc(OC)cc3)C(=O)C2CC(=O)Nc2ccccc2)cc1 (configuration not stated)	6.5% (inactive)
CCCc1cc(=O)oc2c(CN3CCCC3)c(O)ccc12	-6.61% (inactive)
CCCCN(C)C(=O)c1ccc(CS(=O)(=O)c2ccccc2C)o1	-5.74% (inactive)
COC(=O)CN1C(c2ccc(Cl)cc2)=Nc2ccc(Cl)cc2C1c1ccccc1 (configuration not stated)	79.4% (inactive)
COC(=O)CN1C(c2ccccc2)=Nc2ccc(Cl)cc2C1c1ccccc1 (configuration not stated)	0.35% (inactive)
NNC(=O)CN1C(c2cccc(Cl)c2)=Nc2ccc(Br)cc2C1c1ccccc1 (configuration not stated)	-2.26% (inactive)
COc1ccc(C2=Nc3ccc(C)cc3C(c3ccccc3)N2CC(=O)NN)cc1 (configuration not stated)	-0.28% (inactive)
O=C1/C(=C/c2ccc(F)c(F)c2)CSc2sccc21	12.2% (inactive)
CCCCNS(=O)(=O)c1ccc2nc(-c3cccs3)cc(C(=O)NCC(OC)OC)c2c1	3.68% (inactive)
COc1ccc(NC(=O)NC23CC4CC(CC(C4)C2)C3)cc1OC	25.7% (inactive)
COC(=O)c1ccc(Cl)c(NC(=O)NC23CC4CC(CC(C4)C2)C3)c1	2.38% (inactive)
COC(=O)c1cccc(NC(=O)Nc2ccc(Cl)c(Cl)c2)c1	51.3% (inactive)
CCOc1ccc(NC(=O)Nc2ccc(NC(C)=O)cc2)cc1	-1.52% (inactive)
CCCc1cc(=O)oc2cc(C)cc(OCC(=O)O)c12	-0.53% (inactive)
COC(CNC(=O)c1cc(-c2ccncc2)nc2ccc(S(=O)(=O)N3CCOCC3)cc12)OC	-0.15% (inactive)
CN(C)CCc1nn[nH]n1	-3.39% (inactive)
COc1cc(NC(=O)c2ccc(F)cc2)c(OC)cc1Cl	6.81% (inactive)
COc1ccc(NC(=O)c2c(F)c(F)c(F)c(F)c2F)cc1Cl	0.77% (inactive)
COc1ccccc1N1CCN(Cc2nc(N)nc(Nc3ccc(C)cc3)n2)CC1	48.7% (inactive)

Structure (SMILES)	inhibition
COc1ccc(Nc2nc(N)nc(CN3CCN(c4ccc(F)cc4)CC3)n2)cc1	2.63% (inactive)
COc1ccccc1N1CCN(Cc2nc(N)nc(Nc3ccccc3)n2)CC1	-1.85% (inactive)
COc1cccc(N2CCN(Cc3nc(N)nc(Nc4ccccc4)n3)CC2)c1	0.52% (inactive)
CCOC(=O)c1ccc(NC(=S)Nc2cccc(N)n2)cc1	59.5% (inactive)
CCCNc1nc2c(c(=O)[nH]c(=O)n2C)n1Cc1cccc(Br)c1	1.4% (inactive)
CCOc1ccc(NC(=O)CN2C(=O)S/C(=C/c3cccn3C)C2=O)cc1	0.02% (inactive)
CCC(C)NC(=O)CCNS(=O)(=O)c1ccc(Br)cc1 (configuration not stated)	-4.65% (inactive)
CCn1nccc1C(=O)Nc1nccs1	-3.43% (inactive)
NS(=O)(=O)c1cccnc1Nc1cccc(C(F)(F)F)c1	3.67% (inactive)
Cc1ccc(Oc2nc(-c3cccnc3)nc3ccccc23)c([N+](=O)[O-])n1	7.05% (inactive)
c1ccc(Oc2nc(-c3cccnc3)nc3ccccc23)cc1	8.16% (inactive)
CCCC(=O)Nc1cc(C(=O)O)ccc1Sc1ccc(C)cc1	-4.31% (inactive)
COC(=O)CCC(=O)NC(=S)Nc1cc(Cl)ccc1Cl	-5.76% (inactive)
O=C(CSCc1ccccc1)Nc1ccc2c(c1)C(=O)NC2=O	-3.24% (inactive)
N#C/C(=C\c1ccc([N+](=O)[O-])cc1)c1ccccn1	7.55% (inactive)
NC(CO)(CO)COCc1ccccc1	5.19% (inactive)
O=C(/C=C/c1ccccc1[N+](=O)[O-])c1ccc(F)cc1	49.5% (inactive)
Cc1ccc(/C=C/C(=O)c2ccc(C)cc2)cc1	3.08% (inactive)
O=C(/C=C/c1ccc(-c2ccccc2)o1)c1ccccc1	12.6% (inactive)
O=C(O)/C=C/c1ccccc1[N+](=O)[O-]	-15.1% (inactive)
Cc1ccc(C(=O)/C=C/C(=O)O)cc1	1.06% (inactive)
Cc1ccc(/C=C/C(=O)c2ccccc2)cc1	10.3% (inactive)
Cc1ccc(C(=O)/C=C\NCc2ccccc2)cc1	2.13% (inactive)
Cc1ccc(C(=O)/C=C/c2ccc(-c3ccc(C)cc3)o2)cc1	88.2% (inactive)
